# Values joined by “and” are separate entries in the source; they are usually repeats but may differ in a detail not shown here. Equal entries are not always repeated. Values without a mark were called inactive. Results filed as inconclusive are left out. Active and inactive are the calls of the source. Unless noted, calls come from the whole dose curve; as a rule, active = well fitted curve in either direction with a large enough effect (not every such curve was filed as active); inconclusive = small, poorly fitted or top-dose-only effect, or another doubt; inactive = flat fitted curve, though single readings scatter.
# Experiments:
# [1] = AP1 Signaling Pathway (AID 357);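 note: ME-180 reporter cells stimulated with EGF at its EC50 level; % is set by controls: 0 for no effect and ±100 for the full control effect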
# Outline: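 AP-1-bla ME-180 cells, Opti-MEM + 0.5% dialyzed FBS, plated overnight 37 °C. Cpd titration + EC50 EGF, 5 h 37 °C. CCF4 2.5 h RT; ex 405, em 460/530 ratio → %activity, AC50.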
# [2] = Stat Signaling Pathway (AID 446);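 note: ME-180 cervical cancer cells given 40 pM IL-6 alongside compound; SIE-controlled beta-lactamase reporter measured as 460/530 nm FRET emission ratio; % is set by controls: 0 for no effect and ±100 for the full control effect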
# Outline: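 FRET read-out (405 nm excitation, 460/530 nm emission) of a beta-lactamase reporter under a STAT-inducible element in ME-180 cervical carcinoma cells. Cells with compound receive 40 pM IL-6 for 5 h. Values are normalised to AC90 stimulation and AC90 JAK-inhibitor controls.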
# [3] = molecular target: Glucocorticoid receptor (Homo sapiens) (UniProt P04150); assay: GR-GFP Redistribution (AID 450;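 active = compounds whose dose series gives a full or clear partial fitted curve of increased nuclear translocation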; note: potency is the fitted concentration of half-maximal effect); settings: U2OS GR-GFP nuclear translocation, laser cytometry, 2 h
# [4] = molecular target: Glucocorticoid receptor (Homo sapiens) (UniProt P04150); assay: GR-EFC Redistribution (AID 451; calls by dose curve; note: potency is the fitted concentration of half-maximal effect); settings: CHO-K1 GR-EFC translocation, beta-gal luminescence, 2 h
# Outline: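 Translocation of GR-ED fusion to nuclear EA restores b-gal, read by luminescence after 1 h room-temperature detection. Engineered CHO-K1 biosensor cells, 1,000/well, exposed 2 h at 37 C to titrations up to 46 uM final.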
# [5] = molecular target: Mitogen-activated protein kinase 10 (Mus musculus) (UniProt Q61831); assay: JNK3 AlphaScreen Assay (AID 530);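 note: kinase came from lysate of stimulated human HepG2 cells; signal reports phosphorylation of biotinylated GST-cJun 1-79 at Ser73 with 10 µM ATP; % is set by controls: 0 for no effect and ±100 for the full control effect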
# Outline: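 Kinase buffer: 20 mM Tris-HCl pH 7.6, 10 mM MgCl2, 1 mM DTT, 0.1 mM Na3VO4, 0.01% Tween-20; ATP 10 uM. Substrate biotin-GST-cJun(1-79), enzyme from activated HepG2 lysates. Detection by Ser73 phospho-antibody AlphaScreen.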
# [6] = molecular target: 3',5'-cyclic-AMP phosphodiesterase 4B (Homo sapiens) (UniProt Q07343); assay: qHTS Assay for Inhibitors of PDE-IV (AID 607; active = well fitted activation curve with a large enough effect in the main read-out, with a control signal flat, not every such curve was filed as active; note: % of control where 0% means no effect)
# Outline: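 Cell-based read-out of cAMP via a modified cyclic nucleotide-gated channel and membrane potential dye (535/590 nm) in HEK293 cells expressing PDE4 endogenously. Compounds tested up to 22.9 uM final; 100 uM RO 20-1724 reference.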
# [7] = molecular target: Cytochrome P450 1A2 (Homo sapiens) (UniProt P05177); assay: p450-cyp1a2 (AID 410; calls by dose curve; note: potency is the fitted concentration of half-maximal effect)
# Outline: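 20nM CYP1A2, 100uM Luciferin-ME (=Km), 100mM KPO4; cpd 10 min RT; +NADPH regen, 60 min RT; stop/detect 20 min; luminescence. Normalized to furafylline 57 uM = full inhibition.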
# [8] = Cell Viability - BJ (AID 421; calls by dose curve;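 note: potency is the fitted concentration of half-maximal effect; cells exposed to compound for 40 hours at 37 °C before readout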); settings: BJ fibroblast viability, qHTS
# Outline: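 Cytotoxicity as drop in intracellular ATP (CellTiter-Glo, 20 min RT) after 40 hr compound exposure of BJ fibroblasts at 37 °C. Titrations scaled between DMSO and 100 uM tamoxifen, Hill-fitted for AC50.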
# [9] = Cell Viability - MRC5 (AID 434; calls by dose curve;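 note: potency is the fitted concentration of half-maximal effect; cells exposed to compound for 40 hours at 37 °C; potency reflects cytotoxicity seen as loss of intracellular ATP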); settings: MRC5 lung fibroblast viability, qHTS
# Outline: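 AC50 values come from Hill-equation fits of intracellular ATP loss, measured by CellTiter-Glo luminescence. Normal lung fibroblasts (MRC5) had 40 hr compound treatment at 37 C, normalized between DMSO and 100 uM tamoxifen.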
# [10] = Cell Viability - SK-N-SH (AID 435; calls by dose curve; note: potency is the fitted concentration of half-maximal effect); settings: SK-N-SH neuroblastoma cell viability qHTS
# Outline: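 Luminescent ATP signal served as the viability read-out after 40 hours of compound treatment of human neuroblastoma SK-N-SH cells. Concentration-response data, scaled between DMSO and 100 uM tamoxifen, gave AC50 values by standard Hill modeling.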
# [11] = NFAT Signaling Pathway (AID 444); settings: Jurkat NFAT-bla M1, carbachol, beta-lactamase ratio, 5 h;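 note: carbachol stimulus at about its EC50 of 1 µM final; % is set by controls: 0 for no effect and ±100 for the full control effect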
# Outline: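 Read-out: CCF4 FRET ratio (460 nm/530 nm) after 1 h RT dye loading, used for %activity and AC50 from titration series. Cells: Jurkat NFAT-β-lactamase/M1 line, treated with compound plus 1 uM carbachol for 5 h, 37 °C.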
# [12] = Cell Viability - N2a (AID 540; active = well fitted curve in the direction sought with a large enough effect; an effect the other way counts as inactive or inconclusive;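 note: plate controls were DMSO alone for no effect and tamoxifen control for full effect; nearly all actives have a fitted effect of over 45% in size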); settings: N2a mouse neuroblastoma cell viability; activity change, negative = cytotoxicity: at 92.2 µM (top of the series)
# Outline: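 N2a mouse neuroblastoma, 1500 cells/well, 5 hr settle; compound 40 hr, 37 °C; CellTiter-Glo 20 min RT; luminescence; Hill-fit AC50.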
# [13] = Cell Viability - HUV-EC-C (AID 542; active = well fitted curve in the direction sought with a large enough effect; an effect the other way counts as inactive or inconclusive; note: potency is the fitted concentration of half-maximal effect; nearly all actives have a fitted effect of over 35% in size)
# Outline: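 Luminescent ATP read-out (CellTiter-Glo, 20 min room temperature) after 40 hr compound treatment of HUV-EC-C cells at 37 °C. Concentration-response data fitted with the standard Hill equation to give AC50; tamoxifen and doxorubicin served as positive controls.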
# [14] = Cell Viability - H-4-II-E (AID 543; active = well fitted curve in the direction sought with a large enough effect; an effect the other way counts as inactive or inconclusive; note: potency is the fitted concentration of half-maximal effect; nearly all actives have a fitted effect of over 35% in size)
# Outline: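 qHTS, rat hepatoma H-4-II-E, 1500 cells/well; 40 hr compound exposure, 37 °C; CellTiter-Glo ATP luminescence after 20 min RT; AC50 by standard Hill fit.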
# Glucocorticoid receptor (Homo sapiens), sequence (P04150 whole entry, looked up, the tested form may be a part): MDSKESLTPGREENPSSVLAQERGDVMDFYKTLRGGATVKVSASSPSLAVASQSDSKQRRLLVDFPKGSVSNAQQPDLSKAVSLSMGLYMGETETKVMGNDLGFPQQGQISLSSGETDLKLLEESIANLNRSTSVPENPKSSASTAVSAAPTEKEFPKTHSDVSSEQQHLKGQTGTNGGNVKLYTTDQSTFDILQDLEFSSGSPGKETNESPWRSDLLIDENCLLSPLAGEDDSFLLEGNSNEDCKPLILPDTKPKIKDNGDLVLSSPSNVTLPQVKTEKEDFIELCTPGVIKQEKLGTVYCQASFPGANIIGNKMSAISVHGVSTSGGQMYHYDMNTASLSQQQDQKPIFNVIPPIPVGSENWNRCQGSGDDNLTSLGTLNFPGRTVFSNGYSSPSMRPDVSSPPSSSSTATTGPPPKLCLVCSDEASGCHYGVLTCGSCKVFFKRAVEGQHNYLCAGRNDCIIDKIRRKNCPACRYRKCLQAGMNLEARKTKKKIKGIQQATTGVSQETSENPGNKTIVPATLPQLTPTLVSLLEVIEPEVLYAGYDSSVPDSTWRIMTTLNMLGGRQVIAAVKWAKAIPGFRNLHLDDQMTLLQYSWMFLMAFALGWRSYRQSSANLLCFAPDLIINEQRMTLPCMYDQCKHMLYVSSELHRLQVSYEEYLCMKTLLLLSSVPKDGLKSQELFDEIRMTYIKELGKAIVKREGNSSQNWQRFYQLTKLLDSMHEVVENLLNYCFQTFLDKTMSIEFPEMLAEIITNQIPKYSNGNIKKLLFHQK
# Cytochrome P450 1A2 (Homo sapiens), sequence (P05177 whole entry, looked up): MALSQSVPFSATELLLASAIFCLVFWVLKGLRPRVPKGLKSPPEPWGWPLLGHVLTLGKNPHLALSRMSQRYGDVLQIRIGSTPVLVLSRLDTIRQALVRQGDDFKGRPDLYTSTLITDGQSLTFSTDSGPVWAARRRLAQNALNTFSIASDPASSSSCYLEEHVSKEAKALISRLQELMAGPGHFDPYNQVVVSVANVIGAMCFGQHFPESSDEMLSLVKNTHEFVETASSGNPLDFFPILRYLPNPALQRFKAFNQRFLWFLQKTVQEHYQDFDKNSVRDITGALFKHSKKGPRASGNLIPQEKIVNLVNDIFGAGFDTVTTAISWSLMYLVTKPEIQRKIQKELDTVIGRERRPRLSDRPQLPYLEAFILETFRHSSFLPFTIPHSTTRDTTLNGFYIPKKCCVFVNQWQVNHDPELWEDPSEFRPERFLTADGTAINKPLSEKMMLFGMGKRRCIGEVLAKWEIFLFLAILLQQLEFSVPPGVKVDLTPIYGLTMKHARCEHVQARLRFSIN
# 3',5'-cyclic-AMP phosphodiesterase 4B (Homo sapiens), sequence (Q07343 whole entry, looked up): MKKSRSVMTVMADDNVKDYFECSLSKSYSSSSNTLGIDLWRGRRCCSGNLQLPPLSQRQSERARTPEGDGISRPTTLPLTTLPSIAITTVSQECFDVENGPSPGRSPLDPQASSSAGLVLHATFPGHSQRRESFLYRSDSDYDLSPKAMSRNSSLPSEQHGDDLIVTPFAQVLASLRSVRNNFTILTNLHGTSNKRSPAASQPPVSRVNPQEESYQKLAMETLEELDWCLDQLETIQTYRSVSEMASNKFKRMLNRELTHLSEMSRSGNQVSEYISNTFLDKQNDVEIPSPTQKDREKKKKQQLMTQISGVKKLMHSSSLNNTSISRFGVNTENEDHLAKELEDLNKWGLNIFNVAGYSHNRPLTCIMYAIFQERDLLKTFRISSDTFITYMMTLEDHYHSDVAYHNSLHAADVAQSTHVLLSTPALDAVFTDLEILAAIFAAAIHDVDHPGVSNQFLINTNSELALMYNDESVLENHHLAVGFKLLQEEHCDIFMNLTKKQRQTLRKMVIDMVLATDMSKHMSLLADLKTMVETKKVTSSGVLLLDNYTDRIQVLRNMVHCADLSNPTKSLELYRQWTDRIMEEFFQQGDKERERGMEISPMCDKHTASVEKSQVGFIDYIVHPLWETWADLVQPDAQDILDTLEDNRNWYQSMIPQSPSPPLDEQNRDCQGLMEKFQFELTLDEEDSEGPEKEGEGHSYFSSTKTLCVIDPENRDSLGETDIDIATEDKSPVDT
smiles,measurement,setting,value
CC(C)(S)[C@@H](N)C(=O)O,outcome,[1],inactive
same,outcome,[2],inactive
same,Potency,[3],> 20.6 µM
COc1cc(OC)c(C(=O)CCCN2CCCC2)c(OC)c1,outcome,[1],inactive
same,outcome,[2],inactive
same,Potency,[3],> 20.6 µM
same,Potency,[4],> 20.6 µM
same,Potency,[5],inactive
same,outcome,[6],inactive
COC(=O)C1=C(C)NC(C)=C(C(=O)OC(C)C)C1c1cccc2nonc12 (centres undefined),Potency,[7],31.6 µM (active)
same,Potency,[3],> 46 µM
same,Potency,[4],> 46 µM
same,Potency,[5],inactive
CCN(CC)C(=S)SSC(=S)N(CC)CC,Potency,[7],6.31 µM (active) and 1.58 µM (active)
same,Potency,[3],> 46 µM and > 20.6 µM
same,Potency,[4],> 46 µM and > 20.6 µM
same,Potency,[5],inactive
same,outcome,[6],inactive
Cc1cc(O)c2c(c1)C(=O)c1cc(O)cc(O)c1C2=O,Potency,[7],3.16 µM (active) and 398 nM (active)
same,Potency,[8],> 92 µM
same,Potency,[9],> 92 µM
same,Potency,[10],35 µM (active)
same,"activity change, negative = inhibition",[11]; at 38 µM (top of the series),7.8%
same,Potency,[3],> 46 µM
same,Potency,[4],> 46 µM
same,"activity change, negative = cytotoxicity",[12],-117% (active)
same,Potency,[13],31.6 µM (active)
same,Potency,[14],63.1 µM (active)
same,outcome,[6],inactive
CCCOc1ccc2nc(NC(=O)OC)[nH]c2c1,outcome,[1],inactive
same,outcome,[2],inactive
same,Potency,[3],> 20.6 µM
C[C@H](Cc1ccc(O)c(O)c1)[C@@H](C)Cc1ccc(O)c(O)c1,Potency,[7],31.6 µM (active)
same,Potency,[3],> 46 µM
same,Potency,[4],> 46 µM
same,outcome,[6],inactive
CCCCN(CCCC)CCC(O)c1cc2c(Cl)cc(Cl)cc2c2cc(C(F)(F)F)ccc12 (centres undefined),outcome,[1],inactive
same,"activity change, negative = inhibition",[11]; at 17.2 µM (top of the series),14.4%
same,outcome,[2],inactive
same,Potency,[3],> 20.6 µM
same,Potency,[4],> 20.6 µM
same,Potency,[5],inactive
same,outcome,[6],inactive
CC(C)c1ccc2c(c1)c(SC(C)(C)C)c(CC(C)(C)C(=O)O)n2Cc1ccc(Cl)cc1,Potency,[7],25.1 µM (active) and 31.6 µM (active)
same,Potency,[3],> 46 µM
same,Potency,[4],> 46 µM
same,Potency,[5],inactive
same,outcome,[6],inactive
CN(C)CCCC1(c2ccc(F)cc2)OCc2cc(C#N)ccc21 (centres undefined),outcome,[1],inactive
same,outcome,[2],inactive
same,Potency,[3],> 20.6 µM
CC(C)[N+]1(C)[C@@H]2CC[C@H]1CC(OC(=O)C(CO)c1ccccc1)C2 (some centres undefined),outcome,[1],inactive
same,"activity change, negative = inhibition",[11]; at 17.2 µM (top of the series),-79.9% (active)
same,outcome,[2],inactive
COc1cc2nc(N3CCN(C(=O)C4CCCO4)CC3)nc(N)c2cc1OC (centres undefined),outcome,[1],inactive
same,outcome,[2],inactive
same,Potency,[3],> 20.6 µM
CC1Cc2ccccc2N1NC(=O)c1ccc(Cl)c(S(N)(=O)=O)c1 (centres undefined),outcome,[1],inactive
same,"activity change, negative = inhibition",[11]; at 17.2 µM (top of the series),6.17%
same,outcome,[2],inactive
CCN(CC)CCOc1ccc(Cc2ccccc2)cc1,Potency,[7],12.6 µM (active)
same,Potency,[3],> 46 µM
same,Potency,[4],> 46 µM
same,Potency,[5],inactive
